Screening results deposited in PubChem by several laboratories.
Hits are enriched below; roughly 3.1% of the tested compounds scored in any of these assays.
ARNT-TACC3 inh: ARNT/TACC3 interaction disruption; 390,000 compounds, 0.66% hits; AlphaScreen His-ARNT PAS-B/GST-TACC3 binding, luminescence; TACC3 fragment carries E629A point mutation; Q9Y6A5; inhibition, % at 9.99 µM;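 active = mean inhibition of replicates at least 50% and at least half of replicates each reaching 50%; inconclusive = half or more replicates reach 50% but mean below 50%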;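 note: 0% = complete ARNT plus TACC3 wells and 100% = ARNT alone without TACC3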
HIF activator: HIF pathway transcriptional activation | U2OS HRE-luciferase reporter, luminescence; normalized: DMSO 0%, desferrioxamine 100% | activation, % at 7.5 µM (by protocol) | 300,000 compounds, 0.32% hits | AID 1910;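 active = mean activation of at least 10% of the iron chelator positive control signal, with at least half of replicates also reaching 10%; inconclusive = mean and replicate majority disagree about reaching 10%; inactive = mean and most replicates under 10%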
HSP90 refold inh: HSP90 refolding inhibition in rabbit reticulocyte lysate; luciferase refolding luminescence, 3 h; inhibition, % at 5.6 µM; 290,000 compounds, 0.91% hits;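 active = inhibition above the screen-wide mean plus 3 SD, computed separately per campaign, cut at about 16% in these data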;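 note: 0% = DMSO wells and 100% = 60 µM geldanamycin wells; inhibitors lower the luminescence because luciferase stays unfolded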
HSF1 activator: increases HSF-1 driven luciferase reporter signal. NIH3T3-HGL HSF-1 luciferase reporter, MG132, 8 h; 100% = twice DMSO control signal. activation, % at 9 µM. 300,000 compounds, 1.7% hits. AID 504408;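 active = mean replicate activation of at least 50% with a set share of replicates each reaching 50%; inconclusive = only one of those two conditions met; inactive = mean below 50% and too few replicates reaching it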;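 note: 0% = median of the neutral control wells and 100% = twice that signal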
HSF1 inhib: HSF1 inhibition | activity change, negative = inhibition, % at 7.5 µM (by protocol) | 300,000 compounds, 0.77% hits | NIH3T3-HGL HSE-luciferase, MG132-induced, luminescence 8 h; stronger effect = lower value;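 active = more than half of replicate wells show activity change below -50%, luminescence cut by over half; inconclusive = some wells, but at most half, below -50%; inactive = no replicate well below -50%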;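 note: luciferase reports HSF-1 transcriptional activity via heat shock element; 0% = median of DMSO wells and -100% = zero luminescence signal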
HSP90 inh confirm: HSP90 inhibition, confirmation assay; rabbit reticulocyte lysate, luciferase refolding luminescence, 3 h; inhibition, % at 5.9 µM; shares compounds with HSP90 refold inh; 2,300 compounds, 64% hits; in the data active = inhibition above about 18%;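 note: 0% = vehicle wells and 100% = reference inhibitor wells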
FLuc counter: counter-screen for HSP90 inhibitors: inhibitors of firefly luciferase. inhibition, % at 5.9 µM. purified native firefly luciferase, luminescence. 2,300 compounds, 48% hits. shares compounds with HSP90 refold inh. AID 1847;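 active = inhibition above the mean inhibition of all tested sample wells plus 3 SD, cut at about 10% in these data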;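 note: 0% = DMSO with luciferase and 100% = wells lacking luciferase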
Target sequence (P08659 whole entry, looked up): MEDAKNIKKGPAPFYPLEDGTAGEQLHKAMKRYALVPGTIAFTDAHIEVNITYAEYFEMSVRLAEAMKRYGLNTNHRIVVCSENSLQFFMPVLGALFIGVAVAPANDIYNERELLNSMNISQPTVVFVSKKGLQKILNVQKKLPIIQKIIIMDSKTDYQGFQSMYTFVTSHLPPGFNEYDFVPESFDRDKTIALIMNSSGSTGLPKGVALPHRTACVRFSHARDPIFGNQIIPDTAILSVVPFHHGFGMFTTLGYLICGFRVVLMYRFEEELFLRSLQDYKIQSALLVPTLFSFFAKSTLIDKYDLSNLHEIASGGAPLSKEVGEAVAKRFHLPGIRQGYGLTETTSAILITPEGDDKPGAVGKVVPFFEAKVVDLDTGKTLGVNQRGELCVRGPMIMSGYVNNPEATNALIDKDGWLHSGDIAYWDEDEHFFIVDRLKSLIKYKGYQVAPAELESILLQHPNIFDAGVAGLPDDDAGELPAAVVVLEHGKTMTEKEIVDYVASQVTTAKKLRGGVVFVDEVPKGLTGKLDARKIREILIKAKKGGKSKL
* hit, by the source's call; ? = inconclusive; nt = no result shown.

SMILES	ARNT-TACC3 inh	HIF activator	HSP90 refold inh	HSF1 activator	HSF1 inhib	HSP90 inh confirm	FLuc counter
COc1cccc(-c2cnc3c(c2)C(=O)N([C@H](C)CO)C[C@H](C)[C@H](CN(C)Cc2ccc(C(=O)O)cc2)O3)c1	0	nt	nt	nt	nt	nt	nt
COc1ccc(C(=O)N2CCOCC2)cc1S(=O)(=O)N1CCCc2ccccc21	-2	1	20*	5	-4	1	-6
O=C(NCC1CC1)[C@@H]1N[C@@H]2c3ccc(C4=CCCCC4)c(=O)n3C[C@@H]2[C@H]1CO	-4	nt	nt	nt	nt	nt	nt
CCCC#Cc1cnc2c(c1)C(=O)N([C@@H](C)CO)C[C@@H](C)[C@H](CN(C)C(=O)c1cccnc1)O2	-7	nt	nt	nt	nt	nt	nt
COc1ccc(/C=N/NC(=S)Nc2ccccc2[N+](=O)[O-])cc1O	-2	2	51*	-9	-3	53*	11*
Cc1ccccc1CN1CCc2cc([N+](=O)[O-])ccc21	-41	3	1	18	3	nt	nt
Cc1cccc(OCC(=O)Nc2nccs2)c1C	0	-1	27*	56*	28	29*	14*
O=C(O)c1cccc(NC(=S)N/N=C/c2ccccn2)c1	66*	-1	35*	7	8	61*	49*
NC(=O)c1ccccc1NC(=O)/C=C/C(=O)O	3	-1	-4	?	25	nt	nt
COc1ccccc1NC(=O)c1coc(=O)c(Br)c1	5	1	55*	-3	-14	83*	-7
CCC(=O)Nc1cc(-c2nn(C)c(=O)c3ccccc23)ccc1OC	0	0	3	11	-2	nt	nt
Cc1cccc(OCCCCn2c(CO)nc3ccccc32)c1	4	1	-1	-7	1	nt	nt
C/C(=N\Nc1ccc(C(=O)O)cc1)c1ccc(S(=O)(=O)NCc2ccco2)cc1	-29	0	48*	-25	-17	20*	9
CCCCN(C)S(=O)(=O)c1c(C)[nH]c(=O)[nH]c1=O	-12	-1	25*	2	-12	1	-7
CCOC(=O)C1=C(CN2CCN(C(=O)c3ccco3)CC2)NC(=O)NC1c1ccccc1 (stereo not drawn)	2	-3	5	11	-2	nt	nt
Cc1ccc(C)c(C(=O)COC(=O)c2cccc(N3C(=O)c4c(C)nc5ccccc5c4C3=O)c2)c1	-4	0	27*	-32	-34	14	-3
C[C@H]1CCCCO[C@@H](CN(C)S(=O)(=O)c2ccccc2)[C@@H](C)CN([C@@H](C)CO)C(=O)c2cc(NS(=O)(=O)c3cn(C)cn3)ccc2O1	-3	nt	nt	nt	nt	nt	nt
COc1ccc(N2CCN(C(=O)c3ccc4nc(N5CCCCC5)sc4c3)CC2)cc1	-1	0	19*	-21	-9	29*	-8
COc1ccc2cc3cc(C(=O)N4CCCCCC4)oc3nc2c1	-2	-1	17*	-5	-5	40*	22*
O=C(Nc1cccc(Cl)c1)Nc1nc(-c2ccccc2)cs1	-1	-1	-6	-4	-14	nt	nt
COc1cccc(NC(=O)c2cc3ccccc3oc2=O)c1	-19	2	28*	?	23	64*	72*
CSc1ccc(/C=N/Nc2ccc(Cl)c(C(=O)O)c2)cc1	-2	174*	33*	27	-2	80*	54*
COc1cccc(NC(=O)N2CCc3ccccc3C2)c1	-5	1	21*	7	12	3	-15
Cc1ccc(NC(=O)c2noc3c2CCc2ccccc2-3)cc1	-9	5	5	?	21	nt	nt
c1ccc(OCCSc2nnc3sc4ccccc4n23)cc1	-4	-3	45*	-4	11	76*	74*
SMILES	ARNT-TACC3 inh	HIF activator	HSP90 refold inh	HSF1 activator	HSF1 inhib	HSP90 inh confirm	FLuc counter
COc1cccc(S(=O)(=O)Nc2ccc3c(c2)[C@@H]2C[C@H](CC(=O)NCc4cccc(F)c4)O[C@@H](CO)[C@@H]2O3)c1	15	nt	nt	nt	nt	nt	nt
Cc1noc(C)c1S(=O)(=O)Nc1ccc2c(c1)C(=O)N([C@@H](C)CO)C[C@@H](C)[C@H](CN(C)Cc1ccc(Cl)c(Cl)c1)OCCCC[C@@H](C)O2	0	nt	nt	nt	nt	nt	nt
CCCNC(=O)N1[C@H](CO)[C@H]2c3ccccc3N(C(=O)NC(C)C)C[C@H]21	16	nt	nt	nt	nt	nt	nt
CCCCn1c(SC(C)C(N)=O)nc2cc(C(=O)OC)ccc2c1=O (stereo not drawn)	1	-20	28*	-8	-4	-2	-6
Clc1ccc2nc(-c3ccccc3)cn2c1	-22	-1	36*	34	36	55*	42*
Cc1cc(SCc2cccc([N+](=O)[O-])c2)nc(=O)[nH]1	-3	0	0	1	-1	nt	nt
CC(C)NC(=O)N[C@H]1C=C[C@H](CC(=O)NCCN2CCCC2)O[C@H]1CO	7	nt	nt	nt	nt	nt	nt
CCCc1ccc2oc(C(=O)N3CCC(C(N)=O)(N4CCCCC4)CC3)c(C)c2c1	-2	0	-1	-13	-4	nt	nt
O=C(CN1CCN(c2ccccc2)CC1)N1N=CCC1c1ccccc1 (stereo not drawn)	8	0	39*	-3	-6	-9	-9
Cc1ccc(C(=O)NCCSC(C)(C)C)cc1	3	-1	19*	45	23	31*	24*
CCCNC(=O)Nc1ccc2c(c1)C(=O)N(C)C[C@@H](OC)[C@H](C)CN(Cc1ccncc1)[C@@H](C)CO2	-11	nt	nt	nt	nt	nt	nt
N#CCc1ccc(NC(=O)/C=C/c2ccc([N+](=O)[O-])o2)cc1	-18	-1	60*	-43	-34	9	-7
Cc1oc(-c2ccc(Cl)cc2)cc1C(=O)O	-4	1	20*	32	15	18*	4
CCCNC(=O)C[C@@H]1CC[C@@H]2[C@H](COC[C@H](O)CN2Cc2ccc(Cl)c(Cl)c2)O1	-3	nt	nt	nt	nt	nt	nt
CCOc1cccc(C(=O)Nc2ccc3c(c2)OCCO3)c1	11	-6	19*	37	18	45*	27*
Nc1sc2c(c1C(=O)c1ccccc1)CCCC2	-6	0	31*	4	13	11	1
O=C(NC1Cc2ccccc2C1)[C@@H]1N[C@@H]2c3ccc(C4=CCCCC4)c(=O)n3C[C@@H]2[C@H]1CO	5	nt	nt	nt	nt	nt	nt
CC1=NN(c2ccccc2)C(=O)/C1=C/c1cccs1	-19	0	1	-5	4	nt	nt
Oc1ccc(Cl)cc1N=Nc1ccccc1	-3	2	-2	12	1	nt	nt
C/C(=N\Nc1ccc(Cl)c(C(=O)O)c1)c1ccc(Br)s1	2	1	22*	-3	8	1	-10
Cc1ccc(OCC(=O)NC(=S)Nc2ccccn2)c(Br)c1	-1	-3	72*	-66	-63*	80*	79*
C[C@@H]1CCCCO[C@H](CN(C)S(=O)(=O)c2ccccc2)[C@H](C)CN([C@@H](C)CO)C(=O)c2cc(NC(=O)c3ccncc3)ccc2O1	-1	nt	nt	nt	nt	nt	nt
